ADAM10 inh = inhibitors of human ADAM10 | O14672 | recombinant ADAM10, EDANS/DABCYL FRET peptide cleavage, 3 h | inhibition, % at 7 µM | 0.62% of 370,000 active;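 active means inhibition above a per-campaign cutoff equal to the mean of compounds falling between control-based bounds plus 3 SD, cut at about 20% in these data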;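 further: 0% = DMSO wells while the 100% control is not disclosed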
sPLA2-III inh = Inhibits HGIII-sPLA2 liposome hydrolysis, primary screen | Q9NZ20 | QFRET BODIPY PC-A2 liposome hydrolysis, fluorescence | inhibition, % at 12.2 µM | 0.56% of 370,000 active | AID 743126;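 active means inhibition above mean plus 3 SD of compounds lying within the high and low control bounds, cut at about 19% in these data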;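 further: 0% = median of test compound wells and 100% = no enzyme DMSO wells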
PLCg1 inh = blocks human PLC-gamma1 enzyme activity | purified PLC-gamma1, fluorogenic substrate, fluorescence | inhibition, % at 12.2 µM | 0.84% of 370,000 active | AID 720700; in the data active means inhibition above about 9.5%
proKLK7 act = proKLK7 (human) activation, primary screen; P49862; 0.9% of 370,000 active; activation, % at 7 µM; AID 652039; purified proKLK7, EDANS-DABCYL substrate fluorescence; 100% is mature enzyme control, 0% vehicle;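 active means activation above the mean of all tested compounds plus 3 SD, computed per campaign excluding outliers beyond control limits, cut at about 13% in these data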
PLCb3 inh = blocks human PLC-beta3 enzyme activity; Purified PLC-beta3, fluorogenic substrate, fluorescence; 0.18% of 370,000 active; AID 720704; inhibition, % at 12.2 µM; in the data active means inhibition above about 11%;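 further: 0% = median of compound wells on plate and 100% = full blocker control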
ADAM17 inh = inhibits human ADAM17. 0.83% of 370,000 active. AID 720648. recombinant ADAM17, EDANS/DABCYL FRET peptide cleavage. inhibition, % at 6.95 µM. P78536;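 active means inhibition above the mean of compounds lying between control limits plus 3 SD, set per campaign, cut at about 8.5% in these data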;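 further: 0% = DMSO-only wells as the low control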
KLK7 act conf = proKLK7 activation, confirmation; shares compounds with proKLK7 act; activation, % at 7 µM; 68% of 3,200 active; purified proKLK7, EDANS-DABCYL substrate fluorescence; scaled: vehicle 0, mature enzyme 100; AID 686949;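 active means activation, as change over the incubation, above the mean of all tested compounds plus 3 SD, cut at about 13% in these data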
EDANS-DABCYL int = fluorescence interference counter-screen for KLK7 activators | shares compounds with proKLK7 act | EDANS-DABCYL substrate fluorescence interference, no enzyme, 4 h; solvent 0%, active enzyme control 100% | activation, % at 7 µM | 80% of 3,200 active | AID 686952;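 active means activation above the all-compound mean plus 3 SD, ignoring values outside control-based bounds, cut at about 4.8% in these data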;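 further: value is the 4 h activation minus the activation read at time zero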
Starred values were filed as active, the others as inactive; i = inactive; . = no result given. Sampled rows, rich in hits. Any-hit rate of the full collection: about 3.4%.

SMILES	ADAM10 inh	sPLA2-III inh	PLCg1 inh	proKLK7 act	PLCb3 inh	ADAM17 inh	KLK7 act conf	EDANS-DABCYL int
Cc1ccc(-n2c(SCC(=O)c3ccc(-c4ccccc4)cc3)nnc2-c2ccc(C(C)(C)C)cc2)cc1	-1	4	-2	1	-4	2	.	.
CS(=O)(=O)Nc1cccc(C2=NN(C(=O)CCC(=O)O)C(c3cccs3)C2)c1 (stereo not given)	11	-3	-1	-2	-17	-5	.	.
NCc1ccc(OCCCN2CCC(C(O)(C3=CCCC3)c3ccccc3)CC2)cc1 (stereo not given)	-15	-3	1	0	0	-6	.	.
O=C(OC12CCCN(C1)/C(=C/c1ccccc1)C2)C1CCCC1 (stereo not given)	-8	0	1	0	-1	-2	.	.
CCCN1CCS(=O)(=O)N(Cc2cn(Cc3ccccc3)nn2)C(C(=O)OC)C1 (stereo not given)	-3	12	6	0	2	0	.	.
Nc1ccc2nc3n(c(=O)c2c1)CCC3	i	0	-239	17*	-295	-357	10	12*
O=C1c2[nH]c3ccccc3c2CC1N1C(=O)c2ccccc2C1=O (stereo not given)	-66	14	-30	30*	-42	-13	19*	18*
C[C@H](O)[C@@H]1C(=O)N2CCc3c([nH]c4ccccc34)[C@@H]2C[C@@H]1N(C)C(=O)OCc1ccccc1	-307	-23	-79	12	-95	-77	.	.
COc1ncccc1-c1cnc2cccnn12	i	7	i	34*	i	-363	58*	58*
CC(C)Cn1c(-c2ccc(C#N)cc2)nc2c1c(=O)[nH]c(=O)n2CC(C)C	i	-2	-262	18*	-309	-315	-9	-11
CCOC(=O)N1CCN(C(=O)Nc2ccc3nc(C)c(C)nc3c2)CC1	i	2	-441	16*	i	-196	39*	33*
CCN(CC)C(=O)Cn1cc(C(=O)C(=O)Nc2ccc3c(c2)OCO3)c2ccccc21	10	-5	4	57*	-1	5	24*	44*
COC(=O)[C@H](C(C)C)N(CCc1cn(CC2CCCCC2)nn1)S(=O)(=O)c1ccc(F)cc1Br	15	-4	2	0	2	7	.	.
COc1ccc(-c2cc(C(=O)N3CCOCC3)c3cc(C)ccc3n2)cc1	i	4	i	64*	i	i	15*	21*
OCCCc1nc2n(n1)C(c1ccccc1)C=C(c1ccc(F)cc1)N2 (stereo not given)	-340	5	i	23*	i	-113	38*	74*
CCOC(=O)N1CCN(C(=O)COc2ccc3c(c2)C(=O)CC2(CCN(C(C)=O)CC2)O3)CC1	i	1	i	26*	i	-478	71*	75*
COc1ccc(Cn2ccc3ccc(-c4ccc5ccn(Cc6ccc(F)cc6)c5c4)cc32)cc1	-79	7	-77	-2	-107	-27	.	.
Cc1cccc2c1-c1sc(C(=O)NCCCN3CCC(C)CC3)cc1CO2	i	-8	i	49*	i	i	64*	65*
CC(C)NCC(O)c1ccc(O)c(O)c1 (stereo not given)	-13	0	-2	35*	-1	-10	46*	51*
CCN(CC)CCNC(=O)c1cc2c(s1)-c1ccccc1SC2	-401	0	i	76*	i	-156	57*	55*
COC(=O)c1cc2c(ccc3ccccc32)oc1=O	i	-4	i	65*	i	i	67*	74*
CCOC(=O)c1cc(-c2cccs2)nc2onc(C)c12	-448	5	-440	18*	i	-139	-166	-157
Cc1cccc(-c2cccc3c4c([nH]c23)[C@@H]2C[C@H](N(C)C(=O)c3ccccc3C)[C@H]([C@H](C)O)C(=O)N2CC4)c1	3	1	0	0	2	2	.	.
COC(=O)C[C@H]1CC[C@@H]2[C@@H](COc3ccc(NC(=O)c4ccccc4)cc3C(=O)N2C)O1	-3	1	2	0	4	-2	.	.
O=C(NCCc1cn2cccnc2n1)C1CCC(=O)N(Cc2ccccc2F)C1 (stereo not given)	i	0	-334	35*	-456	-285	27*	24*
SMILES	ADAM10 inh	sPLA2-III inh	PLCg1 inh	proKLK7 act	PLCb3 inh	ADAM17 inh	KLK7 act conf	EDANS-DABCYL int
Cc1cccc(OCC(=O)Nc2ccc3c(c2)OCO3)c1C	-2	2	1	0	-1	-2	.	.
CCOC(=O)[C@@]12CCCC=C1N(CCc1ccc(Cl)cc1)C(=O)[C@H]2CC(=O)NCc1cccc(C(F)(F)F)c1	8	-18	0	1	-3	7	.	.
Oc1ccc(O)c(C=NNC(=S)NC2CC3CC2C2C=CCC32)c1 (stereo not given)	-46	19	-51	-10	-81	-14	.	.
C[C@H]1[C@@H](NCc2ccccc2)CC[C@@]23CCCN2C(=O)CCC[C@@H]13	2	2	-2	.	0	-2	.	.
O=C(NCCc1ccc(F)cc1)c1ccc2c(c1)ncn2C1CCCCC1	0	-8	-2	0	-1	2	.	.
Cc1onc(-c2ccccc2Cl)c1C(=O)N1CCOC12CCN(c1cccc(F)n1)CC2	-2	-6	0	0	4	1	.	.
CS(=O)(=O)Nc1ccc(-c2cccc3nccn23)cc1	i	-1	-331	-41	-399	-379	.	.
Cc1cc(N2CCC(N(C)C3CCCC3)CC2)nc2cc(O)ccc12	i	-13	i	16*	i	-282	25*	31*
CN1CCN(c2ccc(-c3ccc4ccccc4n3)cc2)CC1	-246	-15	i	28*	i	-81	-4	-10
CC(=O)N(C(C)=O)c1ncc2c([nH]c3ccccc32)c1C#N	-283	3	-162	19*	-224	-88	25*	25*
Nn1c(SCC(=O)Nc2ccccc2-c2ccccc2)nnc1-c1cc(-c2ccc(Cl)cc2)n[nH]1	-3	-9	2	-1	0	0	.	.
Cc1cc(=O)oc2c(CN3CCCC3)c(O)c(Cl)cc12	i	-1	i	46*	i	i	62*	72*
COP(=O)(c1ccc(N(C)C)cc1)C(O)c1ccccc1 (stereo not given)	-12	-1	-3	29*	-2	-7	0	0
CC1(C)Oc2cc3oc(C(=O)O)cc(=O)c3cc2-c2ccccc21	i	-6	i	100*	i	i	68*	67*
Cc1ccc(C(=O)Oc2oc(-c3ccccc3)nc2C=Nc2ccc(N(C)C)cc2)cc1	-15	14	-5	0	-3	-4	.	.

Assay outcomes from PubChem BioAssay.
